# Measurements reported in PubChem BioAssay (NCATS).
# Results filed as inconclusive are left out. A call without a number means that no potency is given here. Activity calls are given as the source filed them. The call rests on the fitted dose curve; in most records, active means well fitted curve in the direction sought with a large enough effect; inconclusive means small, poorly fitted or top-dose-only effect, or another doubt; inactive means no such curve, though single readings can be large; an effect the other way counts as inactive or inconclusive.
# How the values were obtained:
# [1] = Quantitative High-Throughput drug screen in 47 multiple myeloma cell lines against the NCATS MIPE library collection: MOLP8_DSMZ cell viability assay (AID 1918977); further: nearly all actives have a fitted effect of over 45% in size
# Procedure, shortened: (§1)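 ATP-based luminescence (CellTiter-Glo, 5 min RT incubation) quantified surviving cells following two days' treatment with MIPE 4.0 agents at 37 °C, 5% CO2.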
# [2] = Quantitative High-Throughput drug screen in 47 multiple myeloma cell lines against the NCATS MIPE library collection: NCIH929_DSMZ cell viability assay (AID 1918978); further: nearly all actives have a fitted effect of over 35% in size; further: potency means the concentration at half of the fitted maximal effect
# Procedure, shortened: as §1
# [3] = Quantitative High-Throughput drug screen in 47 multiple myeloma cell lines against the NCATS MIPE library collection: LP1_DSMZ cell viability assay (AID 1918982); further: nearly all actives have a fitted effect of over 35% in size; further: potency means the concentration at half of the fitted maximal effect
# Procedure, shortened: as §1
# [4] = Quantitative High-Throughput drug screen in 47 multiple myeloma cell lines against the NCATS MIPE library collection: L363_DSMZ cell viability assay (AID 1918984); further: nearly all actives have a fitted effect of over 40% in size; further: potency means the concentration at half of the fitted maximal effect
# Procedure, shortened: as §1
# [5] = Quantitative High-Throughput drug screen in 47 multiple myeloma cell lines against the NCATS MIPE library collection: OCIMY1_PLB cell viability assay (AID 1918979); further: nearly all actives have a fitted effect of over 35% in size; further: potency means the concentration at half of the fitted maximal effect; on viability: series mostly up to about 46 µM
# Procedure, shortened: as §1
# [6] = Quantitative High-Throughput drug screen in 47 multiple myeloma cell lines against the NCATS MIPE library collection: MM1S_ATCC cell viability assay (AID 1918980); further: nearly all actives have a fitted effect of over 45% in size; further: potency means the concentration at half of the fitted maximal effect
# Procedure, shortened: as §1
# [7] = Quantitative High-Throughput drug screen in 47 multiple myeloma cell lines against the NCATS MIPE library collection: KMS28PE_JCRB cell viability assay (AID 1918983); further: nearly all actives have a fitted effect of over 35% in size; further: potency means the concentration at half of the fitted maximal effect
# Procedure, shortened: as §1
# [8] = Quantitative High-Throughput drug screen in 47 multiple myeloma cell lines against the NCATS MIPE library collection: KMS34_JCRB cell viability assay (AID 1918985); further: nearly all actives have a fitted effect of over 40% in size; further: potency means the concentration at half of the fitted maximal effect
# Procedure, shortened: as §1
# [9] = Quantitative High-Throughput drug screen in 47 multiple myeloma cell lines against the NCATS MIPE library collection: MM1R_ATCC cell viability assay (AID 1918981); further: nearly all actives have a fitted effect of over 35% in size; further: potency means the concentration at half of the fitted maximal effect
# Procedure, shortened: as §1
SMILES,Potency [1],Potency [2],Potency [3],Potency [4],Potency [5],Potency [6],Potency [7],Potency [8],Potency [9]
OC(CN1CCC(Cc2ccc(F)cc2)CC1)c1ccc(Cl)cc1 (stereo not drawn),inactive,inactive,inactive,inactive,,,,,
CS(=O)(=O)Oc1ccc2c(NC(N)=O)c(C(=O)c3ccc(Cl)cc3Cl)oc2c1,,9.35 µM (active),inactive,6.62 µM (active),inactive,2.96 µM (active),inactive,inactive,
O=C1[C@H](Cc2ccc(O)cc2)N2C(=O)CCN(C(=O)NCc3ccccc3)[C@H]2CN1Cc1cccc2ccccc12,,3.72 µM (active),,inactive,16.6 µM (active),3.72 µM (active),9.35 µM (active),,3.32 µM (active)
CC(C)OC(=O)C1=CN(C(=O)c2ccc(F)c(F)c2)CC(C)(C)c2c1[nH]c1ccccc21,inactive,inactive,inactive,,,,,inactive,
Cn1c(=O)c(F)c(Nc2ccc(I)cc2F)c2c(=O)n(C[C@@H](O)CO)cnc21,inactive,,inactive,,inactive,,inactive,inactive,inactive
O=C(C=Cc1ccc(/C=C/C(=O)Nc2ccc(C3=NCCN3)cc2)cc1)Nc1ccc(C2=NCCN2)cc1,inactive,inactive,inactive,,inactive,,,inactive,
Cc1ccnc(NS(=O)(=O)c2ccc(NC(=O)Nc3ccc(S(=O)(=O)Nc4nccc(C)n4)cc3)cc2)n1,,inactive,,,inactive,inactive,inactive,inactive,inactive
OC[C@H](Cc1ccccc1)Nc1nc(Oc2ccc3c(c2)CCC3)nc2c1ncn2Cc1ccc(-c2ccccc2)cc1,inactive,,,,,,inactive,18.7 µM (active),inactive
OCCC#Cc1nc(-c2ccc(F)cc2)c(-c2ccncc2)n1CCCc1ccccc1,inactive,8.33 µM (active),,5.26 µM (active),,,inactive,,
COc1c(Cl)cc2c([nH]c3cnccc32)c1NC(=O)c1cccnc1C,inactive,0.743 µM (active),7.43 µM (active),0.743 µM (active),inactive,,,3.32 µM (active),
CS(=O)(=O)c1ccc(C(=O)Nc2ccc(Cl)c(-c3ccccn3)c2)c(Cl)c1,inactive,2.96 µM (active),inactive,inactive,,,inactive,inactive,inactive
O=S(=O)(N=Cc1c(O)ccc2ccccc12)c1cccs1,,4.69 µM (active),inactive,,inactive,0.0209 µM (active),,,inactive
Cc1cn[nH]c1,,1.18 µM (active),,0.469 µM (active),1.87 µM (active),0.332 µM (active),0.0743 µM (active),0.0662 µM (active),0.132 µM (active)
COc1ccccc1-c1cccc(-c2c(O)c3cc(C#N)c(Cl)cc3[nH]c2=O)c1,inactive,,,,inactive,inactive,inactive,inactive,inactive
O=C(NOC[C@H](O)CO)c1ccc(F)c(F)c1Nc1ccc(I)cc1F,,0.059 µM (active),inactive,,inactive,16.6 µM (active),2.96 µM (active),,
COc1ccc(CCN2CCN(CCCc3ccccc3)CC2)cc1OC,inactive,inactive,,,,,inactive,,
CCOC(=O)N[C@@H]1CC[C@@H]2[C@@H](C1)C[C@H]1C(=O)O[C@H](C)[C@H]1[C@@H]2C=Cc1ccc(-c2cccc(F)c2)cn1,inactive,,,,,,,,20.9 µM (active)
CCn1c(-c2nonc2N)nc2c(C#CC(C)(C)O)ncc(OC[C@H]3CCCNC3)c21,,0.0209 µM (active),,,4.18 µM (active),0.0264 µM (active),0.296 µM (active),,0.0418 µM (active)
CN(C)c1ccc(Nc2nc(N)n(C(=O)c3c(F)cccc3F)n2)cc1,,26.4 µM (active),16.6 µM (active),20.9 µM (active),inactive,14.8 µM (active),,2.35 µM (active),
O=c1n(CCCN2CCN(c3cccc(Cl)c3)CC2)nc2ccccn12,,inactive,inactive,inactive,,,inactive,inactive,inactive
CNCc1ccc(-c2[nH]c3cc(F)cc4c3c2CCNC4=O)cc1,,inactive,inactive,inactive,inactive,,inactive,inactive,inactive
O=C1CCc2cc(OCCCCc3nnnn3C3CCCCC3)ccc2N1,,,inactive,inactive,inactive,,inactive,,inactive
C[C@H](NC(=O)Cc1cc(F)cc(F)c1)C(=O)N[C@@H]1C(=O)N(C)c2ccccc2-c2ccccc21,,4.69 µM (active),inactive,,,9.35 µM (active),inactive,,
C1COC(NC(C2CC2)C2CC2)=N1,,inactive,inactive,,,inactive,inactive,,
CC1(C)CNc2cc(NC(=O)c3cccnc3NCc3ccncc3)ccc21,,,,,inactive,,,,20.9 µM (active)

SMILES,Potency [1],Potency [2],Potency [3],Potency [4],Potency [5],Potency [6],Potency [7],Potency [8],Potency [9]
c1ccc([C@H]2CN3CCSC3=N2)cc1,,inactive,inactive,inactive,inactive,,inactive,inactive,inactive
CCN(CC)CCCC(C)Nc1nc(C)cc(Nc2ccc3nc(C)cc(N)c3c2)n1 (stereo not drawn),,16.6 µM (active),inactive,,,,inactive,inactive,
CCOc1cc(N2CCC(O)CC2)ccc1Nc1ncc2c(n1)N(C)c1ccccc1C(=O)N2C,,,,0.526 µM (active),,5.26 µM (active),16.6 µM (active),10.5 µM (active),16.6 µM (active)
COc1cc(Nc2ncc3c(n2)-c2ccc(Cl)cc2C(c2c(F)cccc2OC)=NC3)ccc1C(=O)O,,inactive,inactive,inactive,inactive,,,,inactive
Cc1cnc(Nc2ccc(OCCN3CCCC3)cc2)nc1Nc1cccc(S(=O)(=O)NC(C)(C)C)c1,,inactive,inactive,0.296 µM (active),inactive,,,,inactive
CCOc1ccc(Cc2cc([C@@H]3O[C@H](CO)[C@@H](O)[C@H](O)[C@@H]3O)ccc2Cl)cc1,,inactive,inactive,18.7 µM (active),inactive,,inactive,inactive,inactive
COCC(=O)NCC=Cc1ccc2ncnc(Nc3ccc(Oc4ccc(C)nc4)c(C)c3)c2c1,,20.9 µM (active),,14.8 µM (active),,26.4 µM (active),,,
C[C@]12CC[C@H](O)CC1=CC[C@@H]1[C@H]2CC[C@]2(C)C(c3cccnc3)=CC[C@H]12,,,inactive,inactive,inactive,,inactive,inactive,
CCc1cc(Nc2nccc(-c3c(-c4ccc(OC)c(C(=O)Nc5c(F)cccc5F)c4)nc4ccccn34)n2)c(OC)cc1N1CCC(N2CCN(S(C)(=O)=O)CC2)CC1,,7.43 µM (active),,16.6 µM (active),,,26.4 µM (active),,
N=c1nc(N2CCCCC2)cc(N)n1O,,,inactive,,inactive,inactive,inactive,,inactive
COc1ccc2nc(S(=O)Cc3ncc(C)c(OC)c3C)[nH]c2c1 (stereo not drawn),,10.5 µM (active),inactive,,,18.7 µM (active),,inactive,
Cc1[nH]c(=O)c(C#N)cc1-c1ccncc1,,10.5 µM (active),,inactive,inactive,,inactive,inactive,inactive
NC(=O)c1ccc(I)c([N+](=O)[O-])c1,,8.33 µM (active),inactive,,inactive,18.7 µM (active),inactive,inactive,
Cc1cccc(-c2[nH]c(C(C)(C)C)nc2-c2ccc3nccnc3c2)n1,,16.6 µM (active),,1.87 µM (active),,,,,20.9 µM (active)
Cc1cc(Nc2nc(N[C@@H](C)c3ncc(F)cn3)ncc2Cl)n[nH]1,,,,,inactive,3.32 µM (active),20.9 µM (active),,
CN1CCN(CCCN2c3ccccc3Sc3ccc(C(F)(F)F)cc32)CC1,,2.09 µM (active),inactive,,inactive,1.05 µM (active),,inactive,
Cc1cc(C=c2sc3nc4ccccc4n3c2=O)c(C)n1-c1ccccc1,,inactive,inactive,,inactive,,,14.8 µM (active),7.43 µM (active)
Cc1[nH]c(=O)c(C#N)cc1-c1ccc2nccn2c1,,inactive,,,,,inactive,,
CNC[C@H](O)c1cccc(O)c1,,inactive,inactive,,inactive,inactive,inactive,inactive,
C[C@]1(c2nc3c(C(N)=O)cccc3[nH]2)CCCN1,,23.5 µM (active),,,,4.69 µM (active),inactive,,
NC(=O)c1cnccn1,,inactive,inactive,inactive,inactive,,inactive,,inactive
CC(C)(C)NCC(O)c1ccc(O)c(CO)c1 (stereo not drawn),,inactive,inactive,,,0.059 µM (active),,,0.0264 µM (active)
COCCNCCCn1c(C(=O)CF)c(-c2ccc(C)cc2)c2c(N)ncnc21,,inactive,7.43 µM (active),,inactive,,inactive,16.6 µM (active),
Fc1ccc(Cl)cc1-c1nc(Nc2ccncc2)c2nccnc2n1,,16.6 µM (active),,,,inactive,,1.32 µM (active),
COc1ccc([C@@H]2CC(=O)c3c(O)cc(O[C@@H]4O[C@H](CO[C@@H]5O[C@@H](C)[C@H](O)[C@@H](O)[C@@H]5O)[C@@H](O)[C@H](O)[C@@H]4O)cc3O2)cc1O,,inactive,inactive,inactive,inactive,,inactive,inactive,inactive
